Molecules are shown by their SMILES. Calls of active or inactive are those of the source.

The source of these data is PubChem BioAssay.

For one assay, the target named is Albumin (Bos taurus) (UniProt P02769). In words: bovine serum albumin binders on microarray, profiling panel, artefact control for SMM control protein annotation, biochemical, small-molecule microarray, Alexa647 label, 635/667 nm fluorescence (AID 1118).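 Also: score merges 667 nm emission intensity and signal-to-noise per printed compound spot.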 The settings on record: BSA-A647 binding, fluorescence 635 nm, higher = more signal.
Assay [1] can be described thus: small-molecule microarray binders of probe aXIP, primary screen, biochemical, NeuroSMM set, 635/667 nm fluorescence (AID 1119).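 Also: probe is the protein aXip251-270 applied at 1 µg/mL to compound-printed slides; binding of probe to printed compounds measured as 667 nm fluorescence plus signal to noise.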 The note with it: higher = more signal, called active from +8 up or from −8 down.
Assay [2] in a line: small-molecule binders of probe aNOTCH3, primary screen, biochemical, small-molecule microarray, 635/667 nm fluorescence (AID 1120).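 Also: probe is a biotin-tagged antibody raised against NOTCH3 rather than NOTCH3 protein; score merges spot fluorescence near 667 nm with spot signal to noise.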 The settings on record: higher = more signal.
Assay [3] can be described thus: small-molecule binders of probe aNOTCH2, primary screen, biochemical, small-molecule microarray, 635/667 nm fluorescence (AID 1121).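 Also: score merges feature fluorescence read at 667 nm with its signal to noise.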 The settings on record: higher = more signal.
The target of assay [4] is Carbonic anhydrase 2 (Homo sapiens) (UniProt P00918). In words: CAII small-molecule binders, profiling panel, biochemical, small-molecule microarray, Alexa647-labelled CAII (AID 1122). The settings on record: CAII-A647 binding fluorescence, higher = more signal.
The nature of assay [5]: COS7 lysate on small-molecule microarray, probe aHis, 635 nm (AID 1123).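 Also: z-score combines 667nm fluorescence intensity with signal-to-noise per printed compound spot.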 The settings on record: COS7 cell lysate, fluorescence, higher = more signal.
Assay [6] can be described thus: compound binding in COS7 lysate, probe aLAP1, primary screen, cell lysate, small-molecule microarray (AID 1124).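 Also: lysate comes from COS7 cells expressing LAP1 and is applied at 0.3 µg/mL; score merges spot fluorescence near 667 nm with signal-to-noise over triplicate slides.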 The settings on record: probe aLAP1, fluorescence, higher = more signal.
In another assay the test system is Sam68 (KHDRBS1). In words: Sam68 small-molecule binders, primary screen, biochemical, small-molecule microarray, 635 nm fluorescence (AID 1125).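 Also: score merges 667 nm channel intensity with signal to noise over triplicate slides.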 The settings on record: small-molecule microarray binding, higher = more signal.
Assay [7] has as its system Chordin-like protein 2 (CHRDL2). In words: CHRDL2 small-molecule binders, primary screen, biochemical, small-molecule microarray, 635 nm fluorescence (AID 1126).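 Also: printed compound slides probed with Chrdl2 protein at 4 µg/mL for 1 h at 4 C; score merges 667 nm emission intensity with signal to noise over three replicate slides.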 The settings on record: small-molecule microarray binding, fluorescence 635 nm; higher = more signal.
In assay [8] the target is Concanavalin-A (Canavalia ensiformis) (UniProt P02866). Put plainly: ConA small-molecule binders, primary screen, artefact control for SMM control protein annotation, biochemical, small-molecule microarray, Alexa647 label, 635 nm (AID 1127).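 Also: z combines 667 nm emission intensity with signal-to-noise across three replicate slides.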 The note with it: ConA-A647 binding fluorescence, higher = more signal.
Chain of Concanavalin-A (Canavalia ensiformis) (P02866 whole entry, looked up): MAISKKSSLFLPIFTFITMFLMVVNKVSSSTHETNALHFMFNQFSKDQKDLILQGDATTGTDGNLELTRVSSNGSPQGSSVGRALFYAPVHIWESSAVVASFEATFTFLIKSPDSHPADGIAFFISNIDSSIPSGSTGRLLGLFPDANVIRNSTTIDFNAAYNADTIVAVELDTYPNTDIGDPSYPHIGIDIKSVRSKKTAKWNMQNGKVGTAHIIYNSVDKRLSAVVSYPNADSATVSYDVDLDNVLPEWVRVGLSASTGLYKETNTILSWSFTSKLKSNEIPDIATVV

Chain of Albumin (Bos taurus) (P02769 whole entry, looked up): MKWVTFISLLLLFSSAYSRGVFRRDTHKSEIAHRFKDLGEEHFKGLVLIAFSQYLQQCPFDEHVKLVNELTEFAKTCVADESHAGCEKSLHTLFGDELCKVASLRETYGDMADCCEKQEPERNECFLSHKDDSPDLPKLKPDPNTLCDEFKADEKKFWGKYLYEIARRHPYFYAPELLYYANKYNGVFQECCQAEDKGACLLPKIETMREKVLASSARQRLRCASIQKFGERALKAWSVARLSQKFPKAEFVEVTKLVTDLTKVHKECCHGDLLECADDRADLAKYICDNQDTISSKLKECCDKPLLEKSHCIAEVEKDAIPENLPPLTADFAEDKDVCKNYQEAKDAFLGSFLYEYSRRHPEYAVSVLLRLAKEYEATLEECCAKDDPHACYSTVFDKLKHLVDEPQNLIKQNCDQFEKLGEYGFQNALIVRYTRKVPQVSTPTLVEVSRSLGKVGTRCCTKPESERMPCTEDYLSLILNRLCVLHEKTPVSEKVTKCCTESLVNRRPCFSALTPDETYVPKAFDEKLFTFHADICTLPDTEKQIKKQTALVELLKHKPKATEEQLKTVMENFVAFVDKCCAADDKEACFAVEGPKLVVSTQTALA

Turning to `CCN1C(=O)[C@H]2[C@H]3[C@H](O)[C@H](O)CC(=O)[C@@H]3CC[C@H]2C1=O`, the composite z-score in the assay with Albumin (Bos taurus) is 0.4; in assay [2], -0.0377; in [3], -0.179; in assay [4], 0.0044; in assay [5], 0.304; in assay [6] it was 0.335. The composite z-score with Sam68 (KHDRBS1) worked out at 0.826; in [7], 0.503; in assay [8], 0.735. The composite Z-score in [1] is -0.141 (inactive).
Take `COC(=O)CC=C[C@@H](C)[C@@H](C=NO[C@@H]1O[C@H](COC(C)=O)[C@@H](OC(C)=O)[C@H](OC(C)=O)[C@H]1OC(C)=O)NS(=O)(=O)c1ccc(C)cc1`: the composite z-score with Albumin (Bos taurus) was -0.228; in [2], -0.0111; in assay [3], -0.0984; in [4], -0.701; in assay [5] it was -0.323; in [6] it was -0.045. The composite z-score in the assay with Sam68 (KHDRBS1) is 0.682; in assay [7] it was -0.051; in [8], -0.909. Moreover, the composite Z-score in [1] was 0.504 (inactive).
Turning to `CCCNC(=O)OC[C@H]1O[C@H](CCON=C(C)CCN2CCc3nc(CC)c(CC)cc3C2)C=C[C@@H]1Oc1ccc(OC)cc1`, the composite z-score in the assay with Albumin (Bos taurus) was 0.322; in assay [2] it was 0.105; in assay [3], -0.14; in assay [4], -0.164; in [5], 0.176; in [6], 0.0186. Moreover, the composite z-score with Sam68 (KHDRBS1) is 0.285; in assay [7] it was -0.0024; in assay [8] it was 0.0004. Also, the composite Z-score in assay [1] is 0.0421 (inactive).
As for `COC(=O)[C@H](C)NC(=O)CCC1CC(OC(=O)NCCc2ccc(F)cc2)CC2(CCCC(COC(=O)NCCC(C)C)O2)O1` (stereo not given in full), the composite z-score is 0.828 with Albumin (Bos taurus); -0.0262 in assay [2]; 0.128 in assay [3]; 0.325 in assay [4]; 0.834 in assay [5]; -0.234 in assay [6]. The composite z-score in the assay with Sam68 (KHDRBS1) is 0.36; in assay [7], 0.0905; in [8], 0.0934. Besides, in assay [1], the composite Z-score was 0.443 (inactive).
With `COc1ccc(COC(=O)NN=C2C[C@@H](O)[C@@H](O)[C@@H]3[C@@H]4C(=O)N(C5CCCCC5)C(=O)[C@@H]4CC[C@H]23)cc1`, the composite z-score with Albumin (Bos taurus) is 0.213; in assay [2], -0.365; in assay [3], -0.28; in assay [4], 0.262; in assay [5], -0.0294; in assay [6], -0.222. Moreover, the composite z-score in the assay on Sam68 (KHDRBS1) is -0.331; in assay [7], -0.275; in assay [8] it was -1.14. For the same compound, in assay [1], the composite Z-score is 1.22 (inactive).
For `COc1cccc([C@H]2Oc3ccc(OC)cc3C(=NO[C@H](C)c3cn([C@H](CO)Cc4ccccc4)nn3)[C@@H]2O)c1`, the composite z-score was -1.28 with Albumin (Bos taurus); -0.208 in [2]; -0.187 in [3]; 0.406 in assay [4]; 0.418 in [5]; 0.0672 in [6]. Moreover, the composite z-score in the assay on Sam68 (KHDRBS1) was -0.779; in assay [7] it was 0.08; in assay [8], -2.12. In [1], the composite Z-score is -0.372 (inactive).
`CC(CCC(=O)OC[C@H]1O[C@H](C#Cc2ccccc2)C=C[C@@H]1Oc1ccc(C)cc1)=NO[C@H](C)c1cn([C@H](CO)Cc2ccccc2)nn1`: the composite z-score with Albumin (Bos taurus) was 0.276; in [2], -0.0847; in [3], -0.0966; in assay [4] it was -0.0419; in assay [5], 0.757; in assay [6] it was 0.0395. For the same compound, the composite z-score in the assay on Sam68 (KHDRBS1) was 1.12; in assay [7] it was 0.569; in assay [8], 0.79. In addition, the composite Z-score in assay [1] was 0.392 (inactive).
For the compound `CC(C)=CCCC(C)=CCON=C1C[C@@H](O)[C@@H](O)[C@@H]2[C@@H]3C(=O)N(Cc4ccccc4)C(=O)[C@@H]3CC[C@@H]12`, the composite z-score was 0.772 with Albumin (Bos taurus); -0.0395 in assay [2]; -0.193 in assay [3]; -0.148 in assay [4]; 0.043 in [5]; -0.0612 in [6]. Besides, the composite z-score in the assay on Sam68 (KHDRBS1) came to 0.571; in assay [7], 1.4; in assay [8] it was 0.304. Also, the composite Z-score in [1] is -0.349 (inactive).
As for `C[C@@H](c1ccccc1)N1C(=O)[C@H]2[C@H]3[C@H](O)[C@H](O)CC(=NO[C@@H]4O[C@H](CO)[C@@H](O)[C@H](O)[C@H]4O)[C@@H]3CC[C@H]2C1=O`, the composite z-score with Albumin (Bos taurus) was 0.423; in assay [2], 0.0996; in [3], -0.109; in [4] it was -0.157; in [5] it was 0.335; in [6], -0.0315. In addition, the composite z-score worked out at 0.258 in the assay with Sam68 (KHDRBS1), 0.25 in assay [7] and 0.411 in [8]. Besides, in assay [1], the composite Z-score is -0.766 (inactive).
Regarding `C=CC[C@@H]1C=C[C@H](ON=C(C)CCN2CCc3nc(-c4ccccc4)c(-c4ccccc4)cc3C2)[C@@H](CO)O1`, the composite z-score with Albumin (Bos taurus) is 0.585; in assay [2] it was -0.0362; in assay [3] it was -0.0995; in assay [4] it was 0.1; in assay [5], 1.6; in assay [6], -0.0995. The values for the composite z-score (in the assay with Sam68 (KHDRBS1); in assay [7]; in assay [8]) were 1.31, 0.321 and 0.967, respectively. For the same compound, the composite Z-score in assay [1] is 0.364 (inactive).
Regarding `CCc1cc2c(nc1CC)CCN(CCC(C)=NO[C@H](C)c1cn([C@H](CO)Cc3ccccc3)nn1)C2`, the composite z-score is 0.867 with Albumin (Bos taurus); 0.189 in assay [2]; -0.101 in [3]; 0.0934 in [4]; 0.287 in assay [5]; 0.022 in assay [6]. Further, the composite z-score was 0.708 with Sam68 (KHDRBS1), 0.357 in [7] and -0.0875 in assay [8]. Further, in [1], the composite Z-score is -0.51 (inactive).
In the case of `CCOC(=O)[C@H](CC(C)C)NC(=O)CCC1CC(OC(=O)NCc2cccc3ccccc23)CC2(CCCC(COC(=O)NCCC(C)C)O2)O1` (stereo not given in full), the composite z-score was 0.352 with Albumin (Bos taurus); -0.147 in assay [2]; -0.153 in assay [3]; 0.562 in assay [4]; 0.795 in assay [5]; -0.104 in assay [6]. Also, the composite z-score is -0.0361 in the assay with Sam68 (KHDRBS1), 0.443 in [7] and 0.0178 in assay [8]. Further, the composite Z-score in assay [1] is -0.136 (inactive).
Consider `O=C1OCCC=C1C(O)CCc1ccccc1` (stereo not given), for which the composite z-score is -0.561 with Albumin (Bos taurus); -0.158 in [2]; -0.145 in [3]; 0.192 in [4]; -0.215 in assay [5]; 0.181 in assay [6]. Besides, the composite z-score was -0.0924 in the assay with Sam68 (KHDRBS1), 0.575 in assay [7] and -0.0631 in assay [8]. Moreover, the composite Z-score in assay [1] is 0.149 (inactive).
Consider `CO[C@H]1COC(=O)[C@H](C)NC(=O)[C@@H](C)COC(=O)[C@H]2CCCN2C(=O)CC=C[C@H]1C`, for which the composite z-score in the assay with Albumin (Bos taurus) was -0.74; in [2], -0.178; in [3] it was -0.148; in assay [4], -0.273; in assay [5] it was -0.414; in assay [6], -0.0354. For the same compound, the composite z-score in the assay with Sam68 (KHDRBS1) is 0.476; in assay [7], 1.17; in [8], -0.229. Moreover, the composite Z-score in [1] is -0.533 (inactive).
Take `Cc1cc2c(nc1C)CCCCN2CC(C)ON=C[C@@H](C)[C@H](OCc1ccccc1)C(C)C` (stereo not given in full): the composite z-score is -0.256 in the assay with Albumin (Bos taurus); -0.545 in [2]; -0.237 in assay [3]; -0.523 in [4]; -0.602 in assay [5]; -0.708 in assay [6]. In addition, the composite z-score in the assay on Sam68 (KHDRBS1) is -0.465; in [7] it was -2.12; in assay [8], -1.34. In addition, the composite Z-score in [1] was -0.77 (inactive).
As for `COC(=O)CC=C[C@@H](C)[C@@H](C=NO[C@@H](C)c1cc(-c2c(C)cc(C)cc2C)no1)NS(=O)(=O)c1ccc(C)cc1`, the composite z-score with Albumin (Bos taurus) is -0.356; in [2] it was -0.197; in [3], -0.115; in assay [4], -0.6; in assay [5], -0.238; in assay [6], -0.565. Moreover, the composite z-score with Sam68 (KHDRBS1) was -0.723; in assay [7], -0.674; in assay [8] it was -0.985. The composite Z-score in assay [1] is -0.136 (inactive).
